Sfp PPTase inh = inhibitors of Bacillus subtilis Sfp phosphopantetheinyl transferase; Biochemical Sfp PPTase activity, qHTS; AID 1490; 310,000 compounds, 3.5% hits; Potency, µM, inactives show largest response in the series, negative = inhibition, hits mostly inhibitors;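 also: the enzyme is Sfp with the accession as filed and its product quenches rhodamine fluorescence; 0% = enzyme reaction without inhibitor and -100% = no enzyme wells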
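Fluorescence-quenching assay: 15 nM Sfp-PPTase preincubated 15 min at room temperature with compound, then 5 uM rhodamine-CoA and 12.5 uM BHQ-2-labelled YbbR peptide added. Fluorescence (ex 525/em 598 nm) read at start and after 30 min; difference gives rate.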
JMJD2A Tudor inh = blocks the human JMJD2A Tudor domain. AlphaScreen JMJD2A-Tudor / H3K4me3 peptide binding. Potency, µM (top dose mostly 114 µM), without a hit: top-dose activity change, negative = inhibition, most hits filed as inhibitors. 390,000 compounds, 4.4% hits. O75164; also: % is scaled to controls: 0 for no effect and ±100 for the full control effect; nearly all actives have a fitted effect of over 50% in size
HP1b binding inh = inhibitors of HP1-beta chromodomain binding to methylated histone tails | P83916 | AlphaScreen HP1-beta / biotin-H3K9me3 peptide binding | Potency, µM (series often up to 114 µM), for inactives: at the highest dose activity change, negative = inhibition, hits mostly inhibitors | 390,000 compounds, 0.56% hits; also: nearly all actives have a fitted effect of over 70% in size
Target sequence (P83916 whole entry, looked up): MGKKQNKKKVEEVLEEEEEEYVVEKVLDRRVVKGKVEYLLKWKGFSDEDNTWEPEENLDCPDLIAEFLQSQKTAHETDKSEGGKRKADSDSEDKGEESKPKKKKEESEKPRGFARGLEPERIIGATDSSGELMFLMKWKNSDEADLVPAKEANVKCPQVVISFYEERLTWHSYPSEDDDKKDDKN
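HP1-beta protein (50 nM final) preincubated 30 min at room temperature with biotinylated H3(1-18)K9me3 peptide (50 nM) in PBS pH 7.4, 0.01% Tween-20, then compound added for 30 min. AlphaScreen streptavidin donor/nickel chelate acceptor beads (10 ug/mL final), 30 min dark, luminescence read.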
G9a block = blocks human histone lysine methyltransferase G9a. G9a H3K9 monomethylation, AlphaScreen, 2 h. AID 504332. Q96KQ7. 350,000 compounds, 8.8% hits. Potency, µM (doses to about 102 µM), for inactives: at the highest dose activity, negative = inhibition, hits mostly inhibitors; also: % is scaled to controls: 0 for no effect and ±100 for the full control effect; nearly all actives have a fitted effect of over 75% in size
Target sequence (Q96KQ7 913-1193 limits assumed): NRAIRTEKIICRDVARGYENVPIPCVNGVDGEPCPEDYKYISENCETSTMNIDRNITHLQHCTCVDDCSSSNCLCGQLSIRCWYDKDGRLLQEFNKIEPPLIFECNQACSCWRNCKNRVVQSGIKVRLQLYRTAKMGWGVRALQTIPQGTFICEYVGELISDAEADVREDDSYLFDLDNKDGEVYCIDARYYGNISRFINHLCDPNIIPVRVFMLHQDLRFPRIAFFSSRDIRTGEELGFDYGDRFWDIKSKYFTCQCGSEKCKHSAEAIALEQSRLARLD
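Enzyme 20 nM + cpd, 15 min RT; add b-H3K9 pep 500 nM / SAM 20 uM; 2 h RT; anti-H3K9me1 Ab 0.5 ug/mL + SA donor / anti-rabbit acceptor beads 20 ug/mL each, 10 min; AlphaScreen read.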
L3MBTL1 block = L3MBTL1 (human) inhibition; Q9Y468; AlphaScreen L3MBTL1–H3K9me1 peptide binding; Potency, µM (highest dose often 57.1 µM), for the others: at the top dose activity, negative = inhibition, usual class: inhibitors; 230,000 compounds, 0.66% hits; AID 485360; also: % is scaled to controls: 0 for no effect and ±100 for the full control effect; nearly all actives have a fitted effect of over 60% in size
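AlphaScreen proximity signal between nickel-chelate acceptor and streptavidin donor beads (final 10 ug/mL) reports binding of 50 nM L3MBTL1 to 75 nM biotin-H3 K9me1 peptide; complex incubated with compounds 30 min at room temperature; cefsulodin titration as control.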
BAZ2B block = inhibitors of human BAZ2B bromodomain. Q9UIF8. AlphaScreen BAZ2B-H3K14Ac peptide displacement. Potency, µM (series often up to 114 µM), inactives show top-dose activity change, negative = inhibition, hits mostly inhibitors. 360,000 compounds, 4.4% hits; also: % is scaled to controls: 0 for no effect and ±100 for the full control effect; nearly all actives have a fitted effect of over 60% in size
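Multi-concentration screen (max 110 uM) measuring displacement of acetylated histone H3 peptide from BAZ2B by AlphaScreen, using 50 nM protein, 50 nM peptide and 10 ug/mL streptavidin donor plus Ni-chelate acceptor beads.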
* = called active by the depositor; ? = inconclusive; . = no result given; [ ] = another dose, or the depositor's remark. Hits are enriched below; roughly 12% of the tested compounds scored in any of these assays. Calls follow the shape of the dose curve; as a rule, active = well fitted curve in the direction sought with a large enough effect; inconclusive = small, poorly fitted or top-dose-only effect, or another doubt; inactive = no such curve, though single readings can be large; an effect the other way counts as inactive or inconclusive. Potency is read from the fitted curve at half-maximal effect.

SMILES	Sfp PPTase inh	JMJD2A Tudor inh	HP1b binding inh	G9a block	L3MBTL1 block	BAZ2B block
CCN(CC)c1ccc(/C=N/N2CCN(Cc3ccc(Cl)cc3)CC2)c(O)c1	3%	?	?	10µM*	-14%	3.5µM*
Cc1cc(C)c(CSc2nnc(C)n3c2cc2occc23)c(C)c1	.	?	?	?	.	40µM*
CCOC(=O)c1sc(NC(=O)c2nc3ncccn3n2)c(C(=O)OC)c1C	.	-10%	28%	7%[59 µM]	.	-10%
CCCCc1n[nH]c(=S)n1Cc1ccc(Cl)cc1	-13%	?	19%	3.5µM*	.	-12%
CCN(CC)S(=O)(=O)c1ccc(NC2c3ccccc3C(=O)N2Cc2ccco2)cc1 (stereo unspecified)	-18%	-22%	-5%	?	-1%	-25%
CCN(Cc1ccccc1)c1ccc(Br)cn1	.	88%	.	.	.	.
CN1CCC(N(C)S(=O)(=O)c2ccc(NC(=O)COc3ccc(F)cc3)cc2)CC1	.	-20%	3%	11µM*	?	?
CCOc1cc(/C=N/NC(=O)CNc2cccc(C)c2)ccc1OC(=O)c1ccccc1	4%	?	-3%	6%[12.7 µM]	-7%	?
COc1ccc(-c2nc(SC(CC(=O)NCCO)c3cccs3)n[nH]2)cc1 (stereo unspecified)	8%	1%	34%	45µM*	3%	-7%
Cc1[nH]c(=O)[nH]c1C(=O)CCCCC(=O)O	14%	0.89µM*	-96%	1.6µM*	0.35µM*	0.89µM*
NNc1ccc2nncn2n1	?	-4%	17%	50µM*	2%	-13%
CC(=O)Nc1ccc2sc(C)nc2c1	3%	-14%	39%	.	9%	-1%
COc1cc(/C=N/N=C(N)N)ccc1OCc1ccccc1Cl	25µM*	?	-9%	?	-25%	-38%
Cc1ccc2nc(-c3ccccc3)cc(C(=O)N3CCN(c4ccccc4O)CC3)c2c1	.	?	-18%	50µM*	-10%	-32%
O=C1C2C3C=CC(C3)C2C(=O)N1c1ccc2ccccc2c1 (stereo unspecified)	4%	-6%	26%	10%	-2%	-19%
CCOc1ccc(C2C(C(=O)c3ccco3)=C(O)C(=O)N2CCN2CCOCC2)cc1 (stereo unspecified)	3%	-28%	17%	?	.	-35%
Cc1cc(C)c2c(n1)SCCN2C(=O)Nc1ccc(C(=O)Nc2cc(Cl)ccc2C)cc1	.	-2%	40%	?	.	3%
O=C(Nc1ccc(C(=O)N2CCCCC2)cc1)C1=CSCCO1	12%	0%	18%[57 µM]	15%	.	-1%
Cc1noc(C)c1-c1cncnc1NCc1cccnc1	56µM*	.	.	-49%[0.501 µM]	.	.
Cc1ccc(C)c(NC(=O)Nc2ccc3c(c2)OCO3)c1	0%	-8%	22%	5%[12.7 µM]	.	-12%
CCOc1ccccc1NC(=O)c1cn(C2CCCCC2)c(=O)c2c1c1ccccc1n2C	.	-9%	13%	-1%[59 µM]	.	-10%
c1ccc2c(-c3ccc(OCCN4CCCCC4)cc3)c(-c3ccsc3)sc2c1	.	40µM*	-7%	.	-8%	.
O=C(NCc1ccc2c(c1)OCO2)C1CC(=O)N(c2ccc(Cl)cc2)C1 (stereo unspecified)	23%	-27%	-23%	15%[59 µM]	.	4%
CCCc1cc(=O)oc2cc(OCC(=O)NCC(O)c3ccccc3)ccc12 (stereo unspecified)	14%	16%	61%	-5%[59 µM]	.	-12%
CCCc1cc(=O)[nH]c(SCC(=O)Nc2sc3c(c2C#N)CCC(C)C3)n1 (stereo unspecified)	-15%	?	-14%	50µM*	-1%	-26%
SMILES	Sfp PPTase inh	JMJD2A Tudor inh	HP1b binding inh	G9a block	L3MBTL1 block	BAZ2B block
Cc1c(NC(=O)C(CC(=O)O)NCc2ccco2)c(=O)n(-c2ccccc2)n1C (stereo unspecified)	-11%	5µM*	-7%	?	0%	50µM*
Clc1ccc(-c2nnc3sc(-c4ccccn4)nn23)cc1	11%	.	.	-7%[2.33 µM]	2%	12%
COc1ccc(CNC(=O)c2sc3nc[nH]c(=O)c3c2C)cc1	.	-6%	22%[57 µM]	23%[59 µM]	.	2%
CSc1nnc(-c2ccccc2)n1N	1%	4%	30%	-48%	12%	-3%
CC(=O)C(=Cc1ccc(C(=O)O)cc1)C(C)=O	-2%	-3%	51%	56µM*	?	?
Cc1ccc(NC(=O)CCC(=O)c2cccs2)nc1	.	?	4%	45µM*	?	?
COc1ccc(-c2[nH]c(-c3ccc(F)cc3)nc2SCC(=O)Nc2ccc(OC)c(OC)c2)cc1	.	?	-17%	-4%[59 µM]	.	0%
COc1ccc(/C=C/C(=O)Nc2ccc(Cl)c(Cl)c2)cc1	.	-5%	25%	7%[59 µM]	.	3%
CN(C)c1ccc(NC(=O)Cn2c(SCc3ccc(F)cc3)nc3ccncc32)cc1	.	?	2%	6.3µM*	.	?
Cc1ccc2nc3ccc(N4CCCC4)nn3c(=O)c2c1	28%	3%	44%	10%[59 µM]	6%	-1%
C=CCC[C@@H](Cc1ccc(F)cc1)C(=O)OC[C@@H](Cc1c[nH]c2ccccc12)NC(=O)[C@@H](CC=C)CC(=O)N[C@H](CO)Cc1ccccc1	.	-23%	29%	.	9%	.
COC(=O)c1ccccc1-n1c(CCC(=O)O)ccc1-c1ccc(F)cc1	-1%	-14%	19%	?	.	-12%
CC(C(=O)Nc1ccccc1C(=O)N1CCOCC1)N(c1ccccc1)S(C)(=O)=O (stereo unspecified)	21%	40µM*	?	-4%[59 µM]	7%	0%
S=C(NN=Cc1ccccn1)N(Cc1ccccn1)Cc1ccccn1	.	20µM*	?	.	.	.
Cc1cccc(N2CCN(C(=O)CN3CCOc4ccccc43)CC2C)c1 (stereo unspecified)	9%	?	-15%	50µM*	.	?

Screening data deposited in PubChem by National Center for Advancing Translational Sciences (NCATS).
